Experimental data as given in the supplement of paper PMC10849652.
The full data set covers some 8,800 targets. This sample favours those with a hit. About 0.5% of all pairs of compound and target were hits.

Legend:
Test in all cases: log2 fold change, soluble protein after heating vs DMSO (PISA); higher = thermal stabilisation; K562 lysate, 10 uM; active = over 0.2 and 3.5 SD of the protein, either way, in both replicates (recomputed)
ibrutinib = compound: C=CC(=O)N1CCC[C@@H](n2nc(-c3ccc(Oc4ccccc4)cc3)c3c(N)ncnc32)C1 [ibrutinib]
Outline: (§1)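 Following dounce homogenisation of K562 pellets in PBS pH 7.4 with 1 mM MgCl2, crude extract at 1 mg/mL protein was incubated for 30 min with 10 μM compound. Aliquots were then heated for 3 min over 48°C-58°C and pooled, NP-40 was added to 0.5% at 4°C, and soluble protein was recovered as the supernatant at 21,000xg for 90 min. Channel-sum-equalised TMTpro 16plex LC-MS/MS quantified this protein. Each value, from duplicates, is a log-two fold change in thermal stability relative to solvent controls.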

[1] = compound: CC(=O)c1cnc2ccc(-c3cc(Cl)c(O)c(Cl)c3)nc2c1N[C@H]1CC[C@H](CN(C)C)CC1
Outline: as §1

ralimetinib = compound: CC(C)(C)Cn1c(N)nc2ccc(-c3[nH]c(C(C)(C)C)nc3-c3ccc(F)cc3)nc21 [ralimetinib]
Outline: as §1

[2] = compound: CC(C)(O)CC(=O)NCCn1ccc2ncnc(Nc3ccc(Oc4cccc(C(F)(F)F)c4)c(Cl)c3)c21
Outline: as §1

[3] = compound: CC(C)C1=C2N=C(C=C(N2N=C1)NCC3=CC=CC=C3)NCCCCCCN
Outline: as §1

[4] = compound: CC1=C(C(CC(=O)N1)C2=CC=C(C=C2)C(F)(F)F)C(=O)NC3=C(C=C4C(=C3)C=NN4)F
Outline: as §1

[5] = compound: CC1=C(C2=C(C=C1)C(=O)C3=CC=CC=C3N2CCCN)C
Outline: as §1

[6] = compound: CC1=C(C=C(C=C1)NC(=O)C2=CC(=CC=C2)C(C)(C)C#N)NC3=CC4=C(C=C3)N=CN(C4=O)C
Outline: as §1

[7] = compound: CC1=C(C=C(C=C1)NC(=O)C2=CC(=CC=C2)N(C)C)NC(=O)C3=CC=C(C=C3)O
Outline: as §1

[8] = compound: CC1=CC=C(C=C1)SC2=C3C=C(SC3=CN=C2)C(=O)N
Outline: as §1

Measured: log2 fold change

OGT (UniProt O15294)
UniProt O15294, sequence (O15294 whole entry, looked up): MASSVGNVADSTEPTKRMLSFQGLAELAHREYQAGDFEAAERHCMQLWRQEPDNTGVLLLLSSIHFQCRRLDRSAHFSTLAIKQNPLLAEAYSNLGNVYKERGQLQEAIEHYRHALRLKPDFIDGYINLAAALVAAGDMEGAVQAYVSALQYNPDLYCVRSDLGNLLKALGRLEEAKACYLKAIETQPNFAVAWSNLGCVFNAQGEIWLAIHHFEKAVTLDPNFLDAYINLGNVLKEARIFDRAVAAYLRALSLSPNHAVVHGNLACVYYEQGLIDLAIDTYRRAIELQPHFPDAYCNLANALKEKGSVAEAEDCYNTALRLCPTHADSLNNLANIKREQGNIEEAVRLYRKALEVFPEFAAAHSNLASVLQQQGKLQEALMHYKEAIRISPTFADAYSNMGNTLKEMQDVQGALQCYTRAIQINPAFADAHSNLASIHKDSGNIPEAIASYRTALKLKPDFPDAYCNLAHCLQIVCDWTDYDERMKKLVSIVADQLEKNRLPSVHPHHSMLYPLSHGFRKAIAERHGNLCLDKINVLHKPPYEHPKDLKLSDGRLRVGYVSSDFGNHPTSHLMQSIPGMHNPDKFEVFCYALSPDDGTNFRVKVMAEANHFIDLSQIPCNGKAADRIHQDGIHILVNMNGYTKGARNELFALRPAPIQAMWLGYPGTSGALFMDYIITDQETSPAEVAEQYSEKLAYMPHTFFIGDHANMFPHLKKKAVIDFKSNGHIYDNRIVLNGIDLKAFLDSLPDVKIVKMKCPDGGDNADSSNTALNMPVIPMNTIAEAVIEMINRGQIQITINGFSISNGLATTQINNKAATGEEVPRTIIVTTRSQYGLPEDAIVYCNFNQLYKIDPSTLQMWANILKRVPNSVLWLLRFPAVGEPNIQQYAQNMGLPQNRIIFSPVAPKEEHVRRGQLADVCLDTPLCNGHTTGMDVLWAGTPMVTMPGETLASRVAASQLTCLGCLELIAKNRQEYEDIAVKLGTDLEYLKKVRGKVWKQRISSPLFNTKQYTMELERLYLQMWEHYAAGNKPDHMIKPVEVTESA
inactive: ibrutinib -0.035 | [1] -0.024 | ralimetinib 0.021 | [2] 0.023 | [3] -0.007 | [4] -0.009 | [5] -0.026 | [6] -0.014 | [7] 0.032 | [8] -0.005

NARS2 (UniProt Q96I59)
inactive: ibrutinib 0.01 | [1] 0.009 | ralimetinib 0.009 | [2] 0.003 | [3] -0.001 | [4] 0.017 | [5] -0.024 | [6] -0.007 | [7] 0.045 | [8] 0.038

NPLOC4 isoform 2 (UniProt Q8TAT6)
inactive: ibrutinib -0.016 | [1] -0.015 | ralimetinib -0.01 | [2] -0.003 | [3] 0.027 | [4] -0.005 | [5] -0.009 | [6] 0.062 | [7] 0.018 | [8] -0.015

MYO1C (UniProt O00159)
active: [6] -0.292
inactive: ibrutinib 0.037 | [1] 0.031 | ralimetinib 0.075 | [2] -0.032 | [3] -0.009 | [4] -0.03 | [5] 0.017 | [7] 0.021 | [8] 0.06

NELFA (UniProt Q9H3P2)
inactive: ibrutinib 0 | [1] 0.001 | ralimetinib -0.038 | [2] 0.003 | [3] -0.012 | [4] 0.008 | [5] 0.008 | [6] -0.022 | [7] -0.04 | [8] -0.024

MTMR6 (UniProt Q9Y217)
inactive: ibrutinib 0.011 | [1] -0.02 | ralimetinib 0.041 | [2] 0.026 | [3] 0.043 | [4] -0.044 | [5] 0.006 | [6] 0.121 | [7] 0.011 | [8] -0.006

NFATC2 (UniProt Q13469)
UniProt Q13469, sequence (Q13469 whole entry, looked up): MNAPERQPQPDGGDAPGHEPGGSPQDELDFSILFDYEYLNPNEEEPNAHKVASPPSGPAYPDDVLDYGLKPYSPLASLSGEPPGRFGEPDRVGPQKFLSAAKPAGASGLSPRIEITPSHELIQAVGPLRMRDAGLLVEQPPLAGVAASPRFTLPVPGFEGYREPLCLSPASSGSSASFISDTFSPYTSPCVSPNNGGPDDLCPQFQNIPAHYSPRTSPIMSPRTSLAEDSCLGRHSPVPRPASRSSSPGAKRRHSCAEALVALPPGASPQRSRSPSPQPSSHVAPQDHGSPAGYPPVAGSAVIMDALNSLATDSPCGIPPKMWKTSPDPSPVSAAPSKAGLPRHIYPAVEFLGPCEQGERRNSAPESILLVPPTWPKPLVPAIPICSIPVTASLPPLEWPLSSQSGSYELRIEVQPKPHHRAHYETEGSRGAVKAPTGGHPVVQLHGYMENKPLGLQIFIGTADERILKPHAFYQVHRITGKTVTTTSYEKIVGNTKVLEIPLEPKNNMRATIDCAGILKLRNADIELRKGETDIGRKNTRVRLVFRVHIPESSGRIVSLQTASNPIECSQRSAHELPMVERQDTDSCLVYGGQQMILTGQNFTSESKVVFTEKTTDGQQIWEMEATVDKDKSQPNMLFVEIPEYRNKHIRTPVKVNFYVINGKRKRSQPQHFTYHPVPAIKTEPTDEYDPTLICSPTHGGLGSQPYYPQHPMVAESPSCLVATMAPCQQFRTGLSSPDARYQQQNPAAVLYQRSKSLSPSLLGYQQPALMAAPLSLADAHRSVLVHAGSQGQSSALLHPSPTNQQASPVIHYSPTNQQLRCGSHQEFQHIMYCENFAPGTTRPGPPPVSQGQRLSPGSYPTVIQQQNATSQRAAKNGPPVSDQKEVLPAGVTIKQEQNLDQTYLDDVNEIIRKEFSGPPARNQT
inactive: ibrutinib 0.012 | [1] 0.039 | ralimetinib -0.022 | [2] -0.061 | [3] 0.026 | [4] 0.004 | [5] -0.018 | [6] -0.026 | [7] 0.033 | [8] -0.031

OSBPL6 isoform 5 (UniProt Q9BZF3)
inactive: ibrutinib 0.118 | [1] -0.031 | ralimetinib 0.23 | [2] -0.042 | [3] 0.098 | [4] -0.032 | [5] 0.016 | [6] 0.015 | [7] -0.013 | [8] 0.01

ORC5 (UniProt O43913)
inactive: ibrutinib 0.05 | [1] 0 | ralimetinib 0.047 | [2] -0.001 | [3] 0.022 | [4] -0.027 | [5] -0.008 | [6] 0.012 | [7] 0.053 | [8] -0.007

MYH11 isoform 2 (UniProt P35749)
UniProt P35749, sequence (P35749 whole entry, looked up): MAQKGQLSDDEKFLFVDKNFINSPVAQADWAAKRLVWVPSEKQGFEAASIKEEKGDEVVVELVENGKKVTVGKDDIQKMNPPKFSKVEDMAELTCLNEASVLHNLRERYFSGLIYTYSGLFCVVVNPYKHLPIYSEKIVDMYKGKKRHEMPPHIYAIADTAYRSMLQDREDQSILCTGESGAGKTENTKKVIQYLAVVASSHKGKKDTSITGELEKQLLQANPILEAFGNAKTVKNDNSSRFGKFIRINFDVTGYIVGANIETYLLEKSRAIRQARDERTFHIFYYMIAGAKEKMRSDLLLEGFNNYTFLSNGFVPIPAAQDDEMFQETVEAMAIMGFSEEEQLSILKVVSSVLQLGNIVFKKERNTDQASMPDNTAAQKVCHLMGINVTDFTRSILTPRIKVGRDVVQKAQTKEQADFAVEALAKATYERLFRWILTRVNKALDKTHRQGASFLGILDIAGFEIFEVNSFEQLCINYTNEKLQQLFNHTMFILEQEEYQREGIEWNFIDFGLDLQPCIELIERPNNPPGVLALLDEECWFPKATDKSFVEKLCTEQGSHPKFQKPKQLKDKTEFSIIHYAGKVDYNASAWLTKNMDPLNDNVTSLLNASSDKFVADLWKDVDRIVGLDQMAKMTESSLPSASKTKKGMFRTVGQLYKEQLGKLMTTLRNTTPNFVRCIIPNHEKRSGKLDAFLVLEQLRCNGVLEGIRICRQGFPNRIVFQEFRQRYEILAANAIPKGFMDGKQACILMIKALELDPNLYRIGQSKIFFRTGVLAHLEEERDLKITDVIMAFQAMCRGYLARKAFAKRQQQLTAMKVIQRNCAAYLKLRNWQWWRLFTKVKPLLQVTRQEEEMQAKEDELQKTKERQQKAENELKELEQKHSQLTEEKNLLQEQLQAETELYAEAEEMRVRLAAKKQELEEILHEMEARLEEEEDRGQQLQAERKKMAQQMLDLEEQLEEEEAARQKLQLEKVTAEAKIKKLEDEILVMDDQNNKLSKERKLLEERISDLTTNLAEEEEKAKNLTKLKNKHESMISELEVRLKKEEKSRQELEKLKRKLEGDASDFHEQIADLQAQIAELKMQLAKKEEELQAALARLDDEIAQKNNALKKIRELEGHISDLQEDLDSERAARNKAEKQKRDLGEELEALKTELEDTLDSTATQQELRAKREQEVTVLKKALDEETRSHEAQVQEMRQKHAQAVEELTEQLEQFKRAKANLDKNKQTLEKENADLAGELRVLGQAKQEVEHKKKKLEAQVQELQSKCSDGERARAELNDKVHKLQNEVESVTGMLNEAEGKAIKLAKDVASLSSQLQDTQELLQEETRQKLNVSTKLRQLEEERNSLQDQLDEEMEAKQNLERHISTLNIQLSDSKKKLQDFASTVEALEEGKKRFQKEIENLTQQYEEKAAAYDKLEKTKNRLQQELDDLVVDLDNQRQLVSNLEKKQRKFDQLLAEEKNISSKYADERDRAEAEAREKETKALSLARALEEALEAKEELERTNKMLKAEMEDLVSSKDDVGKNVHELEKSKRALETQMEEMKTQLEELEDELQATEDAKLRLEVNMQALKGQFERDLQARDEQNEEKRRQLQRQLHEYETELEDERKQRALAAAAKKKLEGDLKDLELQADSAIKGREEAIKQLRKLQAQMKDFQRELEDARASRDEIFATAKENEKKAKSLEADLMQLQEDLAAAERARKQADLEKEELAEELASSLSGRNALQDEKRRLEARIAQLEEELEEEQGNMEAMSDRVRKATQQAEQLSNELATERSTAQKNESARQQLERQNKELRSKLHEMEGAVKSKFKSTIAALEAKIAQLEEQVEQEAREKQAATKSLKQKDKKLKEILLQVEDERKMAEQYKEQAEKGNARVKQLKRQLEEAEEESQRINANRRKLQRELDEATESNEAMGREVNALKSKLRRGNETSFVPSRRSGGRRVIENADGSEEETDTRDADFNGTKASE
inactive: ibrutinib -0.051 | [1] -0.011 | ralimetinib -0.094 | [2] -0.043 | [3] 0.013 | [4] -0.019 | [5] -0.007 | [6] -0.043 | [7] 0 | [8] -0.004

NCK1 (UniProt P16333)
inactive: ibrutinib 0.025 | [1] -0.029 | ralimetinib 0.003 | [2] 0.01 | [3] -0.016 | [4] 0.028 | [5] 0.002 | [6] -0.005 | [7] 0.029 | [8] 0

NUP188 (UniProt Q5SRE5)
inactive: ibrutinib -0.026 | [1] 0.019 | ralimetinib 0.041 | [2] -0.021 | [3] -0.028 | [4] -0.005 | [5] 0.035 | [6] -0.04 | [7] 0.042 | [8] -0.018

NUDT4 (UniProt Q9NZJ9)
UniProt Q9NZJ9, sequence (Q9NZJ9 whole entry, looked up): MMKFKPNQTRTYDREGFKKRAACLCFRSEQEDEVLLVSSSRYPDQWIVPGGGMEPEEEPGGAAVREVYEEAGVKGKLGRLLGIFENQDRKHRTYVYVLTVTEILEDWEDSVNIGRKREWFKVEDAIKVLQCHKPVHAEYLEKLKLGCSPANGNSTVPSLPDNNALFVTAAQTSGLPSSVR
inactive: ibrutinib 0.091 | [1] 0.022 | ralimetinib 0.074 | [2] 0.067 | [3] -0.012 | [4] 0.017 | [5] 0.003 | [6] -0.105 | [7] -0.014 | [8] 0.058

MYOM1 (UniProt P52179)
inactive: ibrutinib -0.017 | [1] 0.016 | ralimetinib 0.254 | [2] 0.026 | [3] -0.017 | [4] 0.011 | [5] -0.156 | [6] 0.052 | [7] -0.083 | [8] -0.025

PAK1 (UniProt Q13153)
inactive: ibrutinib 0.067 | [1] -0.011 | ralimetinib 0.001 | [2] 0.004 | [3] -0.108 | [4] -0.003 | [5] -0.018 | [6] 0.041 | [7] 0.008 | [8] 0.009

MTA2 (UniProt O94776)
inactive: ibrutinib -0.014 | [1] -0.023 | ralimetinib 0.03 | [2] 0.021 | [3] 0.032 | [4] 0.011 | [5] 0.018 | [6] -0.008 | [7] 0.043 | [8] -0.009

OSGEP (UniProt Q9NPF4)
inactive: ibrutinib -0.009 | [1] 0.02 | ralimetinib 0.022 | [2] -0.03 | [3] -0.003 | [4] 0 | [5] 0.001 | [6] 0.012 | [7] -0.057 | [8] -0.002

NUP160 (UniProt Q12769)
inactive: ibrutinib 0.063 | [1] -0.007 | ralimetinib 0.062 | [2] 0.017 | [3] -0.021 | [4] 0.01 | [5] 0.005 | [6] 0.012 | [7] -0.021 | [8] 0.001

NCAPG2 (UniProt Q86XI2)
inactive: ibrutinib 0.012 | [1] -0.029 | ralimetinib 0.018 | [2] 0.006 | [3] -0.009 | [4] 0.015 | [5] 0.05 | [6] -0.017 | [7] 0.001 | [8] -0.002

N6AMT1 (UniProt Q9Y5N5)
inactive: ibrutinib 0.103 | [1] -0.03 | ralimetinib 0.005 | [2] -0.006 | [3] 0.009 | [4] -0.045 | [5] -0.026 | [6] 0.01 | [7] 0.024 | [8] 0.027

NUP210 (UniProt Q8TEM1)
inactive: ibrutinib -0.029 | [1] -0.01 | ralimetinib -0.011 | [2] -0.075 | [3] -0.005 | [4] 0.024 | [5] -0.017 | [6] -0.005 | [7] -0.027 | [8] -0.012

NUB1 (UniProt Q9Y5A7)
inactive: ibrutinib -0.001 | [1] 0.022 | ralimetinib -0.003 | [2] 0.018 | [3] -0.027 | [4] 0.014 | [5] -0.009 | [6] -0.028 | [7] 0.008 | [8] 0.02

PANK2 (UniProt Q9BZ23)
inactive: ibrutinib -0.056 | [1] 0.001 | ralimetinib -0.069 | [2] -0.047 | [4] -0.073 | [5] -0.126 | [6] -0.046 | [7] -0.002 | [8] 0.023

PARD3B (UniProt Q8TEW8)
inactive: [3] 0.091 | [5] 0.071

NAA16 (UniProt Q6N069)
UniProt Q6N069, sequence (Q6N069 whole entry, looked up): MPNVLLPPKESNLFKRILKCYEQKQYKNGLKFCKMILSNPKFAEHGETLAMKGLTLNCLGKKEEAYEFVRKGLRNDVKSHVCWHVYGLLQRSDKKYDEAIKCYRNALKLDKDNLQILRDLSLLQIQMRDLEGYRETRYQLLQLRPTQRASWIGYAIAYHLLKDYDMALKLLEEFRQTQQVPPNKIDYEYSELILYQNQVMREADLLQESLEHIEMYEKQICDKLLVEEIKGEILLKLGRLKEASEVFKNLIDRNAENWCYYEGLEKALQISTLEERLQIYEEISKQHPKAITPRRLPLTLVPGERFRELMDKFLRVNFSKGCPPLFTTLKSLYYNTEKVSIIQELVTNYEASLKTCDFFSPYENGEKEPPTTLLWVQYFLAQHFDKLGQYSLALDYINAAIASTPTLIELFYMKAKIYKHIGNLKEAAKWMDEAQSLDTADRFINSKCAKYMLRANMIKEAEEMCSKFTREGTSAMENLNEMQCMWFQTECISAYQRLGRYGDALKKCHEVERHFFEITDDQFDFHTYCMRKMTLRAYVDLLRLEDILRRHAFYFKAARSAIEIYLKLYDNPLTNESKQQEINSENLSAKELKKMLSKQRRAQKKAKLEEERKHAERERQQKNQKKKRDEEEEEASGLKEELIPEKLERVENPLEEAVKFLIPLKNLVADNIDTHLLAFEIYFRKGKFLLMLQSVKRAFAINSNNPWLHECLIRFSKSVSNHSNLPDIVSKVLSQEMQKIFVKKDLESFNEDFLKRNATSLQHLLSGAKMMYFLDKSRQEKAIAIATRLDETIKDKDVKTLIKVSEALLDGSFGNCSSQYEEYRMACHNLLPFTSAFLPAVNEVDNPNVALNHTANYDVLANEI
inactive: ibrutinib -0.047 | [1] 0.097 | ralimetinib -0.179 | [2] 0.085 | [4] 0.092 | [5] 0.105 | [7] 0.147 | [8] 0.062

PAGE4 (UniProt O60829)
UniProt O60829, sequence (O60829 whole entry, looked up): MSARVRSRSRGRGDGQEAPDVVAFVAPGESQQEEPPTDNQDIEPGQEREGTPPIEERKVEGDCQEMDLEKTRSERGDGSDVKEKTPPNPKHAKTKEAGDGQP
inactive: ibrutinib 0.056 | [1] -0.029 | ralimetinib 0.028 | [2] -0.077 | [3] 0.072 | [5] -0.014 | [6] 0.04 | [7] 0.078 | [8] 0.004

MYH6 (UniProt P13533)
active: ibrutinib 0.793
inactive: [1] -0.017 | ralimetinib 0.045 | [2] -0.157 | [3] 0.01 | [6] 0.047 | [7] -0.081 | [8] -0.172

MT-ATP8 (UniProt P03928)
inactive: ibrutinib -0.035 | [1] -0.052 | ralimetinib 0.005 | [2] -0.109 | [3] -0.087 | [4] -0.082 | [6] 0.153 | [7] 0.047 | [8] 0.104

NFATC4 isoform 2 (UniProt Q14934)
inactive: ibrutinib -0.053 | [1] -0.075 | [4] -0.067 | [5] -0.057 | [6] 0.125 | [8] -0.063
